Data from the supplement of paper PMC6522484.
± gives the standard deviation of the averaged measurements.

Key:
DLD1 [1] = assay: cell viability (CellTiter-Glo) relative to plate median (fraction of plate median); higher = more viable cells; details: 5 µM; treatment time 24 h; reporter: 7TFP
Outline: (§1)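 Values are well luminescence normalised to the plate median, from either a firefly luciferase or a CellTiterGlo readout on parallel plates. The cells, colorectal cancer lines stably transduced with lentiviral 7TFP or TCF4/Wnt firefly luciferase reporters, were treated with library compounds at a final 5 µM for 24 h. The mean of two independent replicates is listed.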

HCT116 = assay: as above; details: 5 µM; treatment time 24 h; reporter: TCF4/Wnt
Outline: as §1

SW480 [2] = assay: as above; details: 5 µM; treatment time 24 h; reporter: 7TFP
Outline: as §1

DLD1 [3] = assay: TCF/Wnt firefly luciferase reporter signal relative to plate median (fraction of plate median); higher = higher Wnt reporter signal; details: 5 µM; treatment time 24 h; reporter: 7TFP
Outline: as §1

SW480 [4] = assay: as above; details: 5 µM; treatment time 24 h; reporter: 7TFP
Outline: as §1

SMILES	cell viability (DLD1 [1])	cell viability (HCT116)	cell viability (SW480 [2])	TCF/Wnt firefly luciferase reporter signal (DLD1 [3])	TCF/Wnt firefly luciferase reporter signal (SW480 [4])
[O-][n+]1ccccc1[S-].[O-][n+]1ccccc1[S-].[Zn+2]	0.515 ± 0.32	0.19 ± 0.11	0.628 ± 0.13	0.216 ± 0.13	0.165 ± 0.15
CC(=O)O[C@H]1[C@H]2[C@@H](OC(=O)Cc3ccccc3)[C@@H](C)C[C@]2(OC(C)=O)C(=O)/C(C)=C/[C@@H]2[C@H](CC[C@@]13CO3)C2(C)C	1.06 ± 0.097	1.01 ± 0.086	1.06 ± 0.021	1.09 ± 0.014	1.075 ± 0.0071
O=[N+]([O-])c1cc(O)c(O)c([N+](=O)[O-])c1	0.891 ± 0.081	0.942 ± 0.096	1.03 ± 0.073	0.831 ± 0.27	0.852 ± 0.044
Cc1ccc(O)cc1.Cc1cccc(O)c1.Cc1ccccc1O	1.085 ± 0.0071	1.08 ± 0.14	1.01 ± 0.014	1.09 ± 0.064	1.09 ± 0.057
N[C@@H](Cc1ccc(N(CCCl)CCCl)cc1)C(=O)O	1.01 ± 0.17	1.02 ± 0.04	1 ± 0.04	0.986 ± 0.0057	0.936 ± 0.081
Cc1cccc(C)c1NC1=NCCCS1	1.04 ± 0.073	1.01 ± 0.036	0.992 ± 0.012	1.07 ± 0.05	1.02 ± 0.083
C[C@]12CCC(=O)C[C@@H]1CC[C@@H]1[C@@H]2CC[C@]2(C)C(=O)CC[C@@H]12 [5alpha-ANDROSTAN-3,17-DIONE]	0.895 ± 0.095	1.07	0.959 ± 0.052	0.959 ± 0.086	0.9525 ± 0.005
O=C1C[C@@H]2OCC=C3CN4CC[C@]56c7ccccc7N1[C@H]5[C@H]2[C@H]3C[C@H]46	1.06 ± 0.14	0.963 ± 0.015	1.05 ± 0.071	0.927 ± 0.044	0.997 ± 0.089
Cc1cc(O)cc2oc(=O)c3c(O)cc(O)cc3c12 [Alternariol]	0.914 ± 0.017	0.919 ± 0.013	1.01 ± 0.03	0.861 ± 0.12	0.992 ± 0.097
C[C@]12CCC(=O)C=C1C=C[C@@H]1[C@@H]2CC[C@@]2(C)[C@H]1CC[C@@]2(O)CCC(=O)O	1.02 ± 0.07	1.16 ± 0.014	1.04 ± 0.028	1.01 ± 0.05	1.06
C/C=C(/C)C(=O)O[C@H]1CC[C@@]2(C)[C@@H]3CC[C@H]4[C@]5(O)C[C@H](O)[C@@]6(O)[C@@H](CN7C[C@@H](C)CC[C@H]7[C@@]6(C)O)[C@]5(O)C[C@]42O[C@]13O	0.9805 ± 0.0064	0.892 ± 0.06	1.04 ± 0.064	1.16 ± 0.064	1.185 ± 0.0071
Nc1ccc([As](=O)(O)O)cc1	1.01 ± 0.021	1.09 ± 0.092	0.941 ± 0.04	0.976 ± 0.063	0.962 ± 0.028
CNC(=O)Oc1ccc2c(c1)[C@]1(C)CCN(C)[C@@H]1N2C	0.948 ± 0.0071	0.889 ± 0.12	0.966 ± 0.047	1.08 ± 0.12	0.989 ± 0.072
C[C@@H]1C[C@H](C)C[C@H](C)[C@@H](O)CC(=O)O[C@H]([C@@H]2CCC[C@H]2C(=O)O)C/C=C/C=C(/C#N)[C@H](O)[C@@H](C)C1 [Borrelidin]	0.894 ± 0.067	0.817 ± 0.18	1.01 ± 0.02	0.989 ± 0.059	1.06 ± 0.095
CCCCC[C@H](O)c1c(O)cc2c(c1O)C(=O)c1c(O)cc(O)cc1C2=O [Averantin]	1.02 ± 0.035	1.075 ± 0.0071	0.9935 ± 0.00071	1 ± 0.11	0.939 ± 0.14
COc1cc(OC)c(OC)cc1C=O	0.981 ± 0.13	1.01 ± 0.035	0.988 ± 0.06	0.925 ± 0.0042	0.963 ± 0.04
Cc1ncc(CNC(=O)N(CCCl)N=O)c(N)n1	1.02 ± 0.021	0.98 ± 0.0071	1.025 ± 0.0071	1.01 ± 0.03	0.987 ± 0.019
C[C@@H]1O[C@@H](O[C@H]2CC[C@]3(C=O)[C@H]4CC[C@]5(C)[C@@H](C6=CC(=O)OC6)CC[C@]5(O)[C@@H]4CC[C@]3(O)C2)[C@H](O)[C@H](O)[C@H]1O	0.885 ± 0.13	0.4 ± 0.12	0.913 ± 0.025	0.178 ± 0.15	0.263 ± 0.043
CC(C)CC(N(C)C)C1(c2ccc(Cl)cc2)CCC1 (stereo not given)	0.917 ± 0.072	0.924 ± 0.013	1.02 ± 0.042	0.991 ± 0.042	0.87 ± 0.073
CC(=O)O[C@@H]1C[C@H]2C(C)(C)C(=O)C=C[C@]2(C)[C@H]2CC[C@]3(C)C(=CC(=O)O[C@H]3c3ccoc3)[C@@]21C	0.99 ± 0.086	0.997 ± 0.075	0.963 ± 0.016	1.03 ± 0.1	0.975 ± 0.05
COP(=S)(OC)Oc1ccc(SC)c(C)c1	1 ± 0.014	1.07 ± 0.085	1.04 ± 0.042	1.07 ± 0.028	1.01 ± 0.1
C[C@@H]1C(=O)O[C@H]2[C@H]1CC[C@@]1(C)C=CC(=O)[C@@]3(C)O[C@@]213 [EPOXY (4,5alpha)-4,5-DIHYDROSANTONIN]	0.995 ± 0.064	1.17 ± 0.071	1 ± 0.023	0.966 ± 0.09	0.902 ± 0.042

SMILES	cell viability (DLD1 [1])	cell viability (HCT116)	cell viability (SW480 [2])	TCF/Wnt firefly luciferase reporter signal (DLD1 [3])	TCF/Wnt firefly luciferase reporter signal (SW480 [4])
NCC(CC(=O)O)c1ccc(Cl)cc1 (stereo not given)	0.998 ± 0.088	0.9975 ± 0.0035	1.03 ± 0.028	0.897 ± 0.1	1.02 ± 0.12
COc1ccc2c3c([nH]c2c1)C(C)=NCC3	1.03 ± 0.059	0.971 ± 0.069	0.999 ± 0.03	1.25 ± 0.021	1.15 ± 0.071
Cc1ccc(-c2nc3ccc(C)cn3c2CC(=O)N(C)C)cc1	1.02 ± 0.035	1.09 ± 0.16	0.955 ± 0.056	1.13 ± 0.085	0.988 ± 0.06
COP(=S)(OC)Oc1ccc(Sc2ccc(OP(=S)(OC)OC)cc2)cc1	1.025 ± 0.0071	1.06 ± 0.014	0.987 ± 0.011	1.06 ± 0.092	1.04 ± 0.014
COc1cc2c(cc1OC)[C@@H]1C(=O)c3ccc4oc(C(C)C)cc4c3O[C@@H]1CO2	0.923 ± 0.052	0.875 ± 0.14	0.75 ± 0.021	0.974 ± 0.028	0.749 ± 0.052
NC(=O)Cc1ccccc1 [Phenylacetamide]	1.11 ± 0.071	1.005 ± 0.0071	1.01 ± 0.016	1.11 ± 0.14	1.11
CC(NC(C)(C)C)C(=O)c1cccc(Cl)c1 (stereo not given)	1.02 ± 0.037	1.02 ± 0.021	1.02 ± 0.021	1.11 ± 0.057	1.02 ± 0.11
COC(=O)[C@]1(C)CC[C@]2(C)CC[C@]3(C)C4=CC=C5C(=CC(=O)C(O)=C5C)[C@]4(C)CC[C@@]3(C)[C@@H]2C1	0.981 ± 0.0085	1.16 ± 0.05	1.03 ± 0.014	1.11 ± 0.071	1.03 ± 0.08
O=c1c(O)c(-c2ccc(O)c(O)c2)oc2c(O)c(O)cc(O)c12	0.905 ± 0.12	1.1 ± 0.085	0.9465 ± 0.00071	0.9395 ± 0.0035	0.916 ± 0.033
CCC(C)C(=O)O[C@@H]1C[C@@]2(C)[C@H](c3ccoc3)OC(=O)CC23OC2(C)O[C@]14[C@]1(C)[C@@H](CC(=O)OC)C5(C)CC1(O)[C@](O)(C5OC(=O)C1(C)OC1C)[C@@H](OC(C)=O)[C@]34O2 (stereo not given in full)	0.972 ± 0.027	0.961 ± 0.11	1 ± 0.013	1.04 ± 0.014	0.928 ± 0.19
CCCCCCCCC(=O)NCc1ccc(O)c(OC)c1	1.04 ± 0.064	0.972 ± 0.025	0.981 ± 0.056	0.792 ± 0.14	0.822 ± 0.061
CC[C@@H](CO)NC(=O)[C@@H]1C=C2c3cccc4[nH]cc(c34)C[C@H]2N(C)C1	0.968 ± 0.045	1.02 ± 0.028	0.957 ± 0.054	1.04 ± 0.028	1.075 ± 0.0071
CC[C@@]1(O)C[C@H](O[C@H]2C[C@H](N(C)C)[C@H](O)[C@H](C)O2)c2c(cc3c(c2O)C(=O)c2c(O)ccc(O)c2C3=O)[C@H]1C(=O)OC	0.893 ± 0.075	0.548 ± 0.029	1.05 ± 0.042	0.569 ± 0.068	0.711 ± 0.016
COc1ccc2c(c1OC)C(=O)O[C@@H]2[C@H]1c2cc3c(cc2CCN1C)OCO3	1.05 ± 0.042	1.1 ± 0.078	1.1 ± 0.035	1.18 ± 0.05	1.04 ± 0.097
S=C=NCc1ccccc1	0.961 ± 0.053	0.928 ± 0.039	0.959 ± 0.012	0.748 ± 0.17	0.822 ± 0.071
CCCCCCCCCc1ccc(O)cc1	1.03 ± 0.028	0.999 ± 0.016	0.946 ± 0.0071	1.19 ± 0.092	1.17 ± 0.05
Cc1c(O)c(O)cc2c1CC=C1[C@@]2(C)CC[C@@]2(C)[C@@H]3C[C@](C)(C(=O)O)CC[C@]3(C)CC[C@]12C	0.88 ± 0.082	0.981 ± 0.069	1.03 ± 0.045	0.863 ± 0.073	0.846 ± 0.079
Cc1cc(O)ccc1Cl	1.04 ± 0.035	0.994 ± 0.023	1.02 ± 0.028	0.941 ± 0.015	0.834 ± 0.069
COc1cccc(C=O)c1OC	1.01 ± 0.022	1.1 ± 0.15	1 ± 0.043	1.03 ± 0.073	0.914 ± 0.088
C[N+]1(C)[C@@H]2C[C@@H](OC(=O)[C@H](CO)c3ccccc3)C[C@H]1[C@@H]1O[C@@H]12	1.09 ± 0.021	0.971 ± 0.069	1.035 ± 0.0071	0.9885 ± 0.005	1.085 ± 0.0071
C=C(C)[C@@H]1CC[C@]2(C(=O)O[C@@H]3O[C@H](CO[C@@H]4O[C@H](CO)[C@@H](O[C@@H]5O[C@@H](C)[C@H](O)[C@@H](O)[C@H]5O)[C@H](O)[C@H]4O)[C@@H](O)[C@H](O)[C@H]3O)CC[C@]3(C)[C@H](C[C@H]4OC(=O)C[C@@H](O)[C@]5(C)[C@@H]4[C@@]3(C)CC[C@H]5C(=C)C)[C@@H]12 [Chiisanoside (5)]	0.873 ± 0.16	0.958 ± 0.074	0.945 ± 0.059	0.817 ± 0.059	0.948 ± 0.12
